# Data published in PubChem BioAssay (Tox21).
# “And” between values parts separate entries of the source, which are not always exact repeats. Identical values can stand only once. Inconclusive results are not listed. A call without a number means that no potency is given here. Unmarked numbers belong to inactive results. The source made the active and inactive calls. Calls follow the shape of the dose curve; as a rule, active = well fitted activation curve with a large enough effect in the repeat runs; inconclusive = weak or mixed curves; inactive = flat fitted curve, though single readings scatter.
# Assay: A CellTox Green Cytotoxicity Assay to monitor cytotoxicity in HepG2 cells - 40 hour (AID 1224879); also: nearly all actives have a fitted effect of over 40% in size
# Conditions: CellTox Green fluorescence; series mostly up to 76.8 µM
# Description: National Center for Advancing Translational Sciences [NCATS]
# NIH Chemical Genomics Center [NCGC]
# U.S. Environmental Protection Agency [EPA]
# National Institutes of Environmental Health Sciences [NIEHS]
# National Toxicology Program [NTP]
# Cell-based models are critical for drug discovery. Determining the natural cytotoxic effects resulting from test compounds is an essential research activity. A CellTox Green Cytotoxicity Assay to monitor cytotoxicity in real time of continues cell culture during 40 hours of the compound treatment was used to screen Tox21 10K library compounds in HepG2 cells. CellTox Green Cytotoxicity Assay is a nonlytic, homogeneous, biofluorescent method to measure cytotoxicity in cell culture after experimental manipulation. The assay system uses a proprietary asymmetric cyanine dye that is excluded from viable cells but preferentially stains the dead cell's DNA. […] Viable cells produce no appreciable increases in fluorescence. Therefore, the fluorescence signal produced by the binding interaction with dead cell DNA is proportional to cytotoxicity.
# The mixture of HepG2 cell suspension and reagents were dispensed at 600cells/6 ul/well in 1536-well tissue culture treated black solid bottom plates using a Multidrop dispenser. After the assay plates were incubated at a 37 C/5% CO2 incubator for 5 hours, 23 nL of compounds dissolved in DMSO, positive and negative controls was transferred to the assay plate by a pintool work station. The plates were incubated at 37 C for 40 hours. The fluorescence intensity were measured at 0h, 8h, 16h, 24h, 32h and 40h time points using ViewLux plate reader during compound treatment.
# Potency is read from the fitted curve at half-maximal effect.
Structure (SMILES),Potency,cytotoxicity increase
CC1CNCC(C)O1 (stereo not given),inactive,–
CC(C)CCOCCC(C)C,inactive,–
CC(C)(C)C1=CC(=O)C=C(C(C)(C)C)C1=O,inactive,–
Cc1ccc(-n2[nH]c(C)c(N=Nc3cccc(-c4cccc(C(=O)O)c4)c3O)c2=O)cc1C,inactive,–
N#CSCSc1nc2ccccc2s1,21.9 µM (active),–
CCCCCCCCCCCCOC(=O)c1cc(O)c(O)c(O)c1,48.8 µM (active) and 54.9 µM (active),–
CC(C)(C)c1cc(/C=C2\SC(=N)NC2=O)cc(C(C)(C)C)c1O,43.6 µM (active),–
CCCCCCCCCCCCCc1ccccc1,inactive,–
C[n+]1c2cc(N)ccc2cc2ccc(N)cc21 (tested in a mixture with another compound),21.3 µM (active),–
Cc1cccc(Br)c1,inactive,–
CC1CCCCC1,inactive,–
C=C(C)CCCC,inactive,–
COc1cc(C=C2CCC/C(=C\c3ccc(O)c(OC)c3)C2=O)ccc1O,21.3 µM (active),–
CC[N+](CC)(CC)Cc1ccccc1,inactive,–
COc1cccc(O)c1,inactive,–
CCc1cccc(C)c1,inactive,–
CCN(CC)CCNc1ccc(CO)c2sc3ccccc3c(=O)c12,13.4 µM (active),–
Oc1c(Br)cc(Br)c2cccnc12,inactive,–
Clc1cccnc1,inactive,–
C=CC(=C)CC/C=C(\C)CCC=C(C)C,–,-0.316% [at 15.8 µM]

Structure (SMILES),Potency,cytotoxicity increase
Oc1ccc(-c2ccccc2)c(Cl)c1,49 µM (active),–
COC(=O)CC(C)CCC=C(C)C (stereo not given),inactive,–
SCCCCCCCCS,19.5 µM (active),–
O=Cc1ccc(F)cc1,inactive,–
C=C/C=C/C=C/CCCCC,–,-4.48% [at 15.8 µM]
CN(C)CCOC(c1ccccc1)c1ccccc1 (tested in a mixture with another compound),inactive,–
CCOC(=O)COc1ccc(C)cc1,inactive,–
CO[Si](CCCNCCNCCN)(OC)OC,inactive,–
CC1=CCC(=O)O1,inactive,–
CC1(C)C(=O)N(Br)C(=O)N1Br,inactive,–
CC(C)(c1cc(Br)c(O)c(Br)c1)c1cc(Br)c(O)c(Br)c1,inactive,–
CCCCOCC,inactive,–
CCCCCCCOC(=O)c1ccccc1C(=O)OCCCCCCC,inactive,–
CCOC(OCC)C(=O)c1ccccc1,inactive,–
NC1(c2ccc(-c3nc4ccn5c(=O)[nH]nc5c4cc3-c3ccccc3)cc2)CCC1,26.8 µM (active),–
CN(C)c1ccc(N=NS(=O)(=O)O)cc1,inactive,–
CCC(C)c1ccccc1 (stereo not given),inactive,–
Cc1c(-c2ccc(O)cc2)n(Cc2ccc(OCCN3CCCCCC3)cc2)c2ccc(O)cc12,8.49 µM (active),–
c1ccc2c(c1)CCC2,inactive,–
Cc1cncc(C)c1,inactive,–
